112 molecules from ChEMBL document CHEMBL4513216, “Probing the Open Global Health Chemical Diversity Library for Multistage-Active Starting Points for Next-Generation Antimalarials” (ACS Infect Dis, 2020) can be followed below.

The structures appear in SMILES notation. Among all 69,000 compounds or so, about 8,600 (12%) showed an effect of 50% or more. Shown is part of a subset that was picked to be rich in strong results.

This assay has as its system Plasmodium berghei. Put plainly: Screen against P. berghei liver stage (PbLuc), transformed with Luciferase, at 10uM. The class given is functional, HepG2. Particulars: tested at 10 uM.
Regarding `CCSc1ccc(C(=O)N2CCC3(CC2)[C@H](O)C[C@@H]3O)s1`, the INHIBITION is given as 16.7%. In the case of `COc1ccc(C(=O)NC2CCN(c3ncccn3)CC2)cc1F` it was 46.1%. On to `COCc1nc(C(=O)N2CCCC2c2ccncc2)cs1` (configuration not stated), for which the INHIBITION is listed as 29.7%. In the case of `COCCc1noc(CN2CCc3nn(C(C)C)c(=O)cc3C2)n1` it was 48.2%; in that of `CS(=O)(=O)N1CCC2(CCCN(Cc3ccccn3)C2)C1` (configuration not stated), -11.6%.

Regarding `CCNC(=O)CN(CC)C(=O)c1cc(-c2cccc(Cl)c2)no1`, the INHIBITION is listed as 21.5%. In the case of `CCNc1ncc(C(=O)N[C@@H](C)[C@H](O)c2ccccc2)cn1` it was 71.2%; in that of `Cn1ccnc1C1CCCN(C(=O)c2cc(F)cc(F)c2)C1` (configuration not stated), 48.2%. On to `CN1CCN(C2CCN(CCOc3ccc(F)cc3)CC2)C1=O`, for which the INHIBITION is 25.6%.

Take `N#Cc1nccnc1N1CCC(COCc2ccccc2)C1` (configuration not stated): the INHIBITION was 20.8%. With `Cc1nc(N(C)C)nc(C)c1NC(=O)c1ccccc1C(F)(F)F` the figure was 46.3%; with `O=C1NCCN1CCNc1cc(-c2ccncc2)nc2ccnn12`, -4.91%; with `COC(=O)CNC(=O)c1cn(Cc2ccccc2F)nn1`, 82.9%. With `O=S(=O)(NCc1ccccc1Cn1cncn1)N1CCCCC1` the figure was 25.1%; with `CC1CCN(C(=O)CSc2nc3c(cnn3CCO)c(=O)[nH]2)CC1`, 38.6%; with `COc1ccccc1OC1CN(C(=O)c2ccccc2C(C)=O)C1`, 65.7%. Regarding `CN(C)C(=O)N1CC[C@@H](c2ccc3ccccc3c2)[C@H](O)C1`, the INHIBITION stood at 2.18%.

As for `O=C(c1ccno1)N1CCc2ncnc(-c3ccncc3)c2CC1`, the INHIBITION was 35.5%. In the case of `CCC(=O)NC(c1ccc(C)cc1)c1cccc(S(C)(=O)=O)c1` (configuration not stated) it was 34.7%; in that of `O=C1CSC(c2ccc(F)c(Cl)c2)c2c(n(C3CCOCC3)[nH]c2=O)N1` (configuration not stated), 72.8%; in that of `CC(=O)Nc1nc(C(=O)N2CCCC2c2noc(C3CC3)n2)cs1` (configuration not stated), 2.3%.

As to `O=S1(=O)C[C@@H]2[C@H](C1)N(Cc1cc(Cl)cc(Cl)c1)CCN2CC1CC1`, the INHIBITION was 25.4%.

As for `OC(COCc1ccccc1)CN1CC(n2cccn2)C1` (configuration not stated), the INHIBITION was 39.6%. With `Cn1cccc1C(=O)NCc1cn2c(n1)CN(CC1CCOC1)CC2` (configuration not stated) the figure was 58.4%. As for `Cc1nc(CN(C)C2CCN(CCn3cc(C#N)cn3)C2)no1` (configuration not stated), the INHIBITION was 53.9%. In the case of `CCCc1nc(CNC(C)Cn2cccn2)cs1` (configuration not stated), the INHIBITION was determined as -31.5%. As for `O=C(c1ccc2nncn2c1)N1CCCC(n2ccnc2)C1` (configuration not stated), the INHIBITION was 16.9%. For `CC(C)c1cc(C(=O)NCCc2nc(-c3ccncc3)n[nH]2)[nH]n1`, the INHIBITION was 5.7%.

Turning to `O=C(NCc1cccnc1)[C@H]1CC[C@@H]2[C@@H](CCN2c2ncccn2)O1`, the INHIBITION was 74.2%. With `CC(C)N1CCOC(CC(=O)N2CCCN(c3ccc(F)cc3)CC2)C1` (configuration not stated), the INHIBITION is given as 22.1%.

`CCc1ncc(C(=O)N2CCC(O)(CN3CCOCC3)C(C)(C)C2)cn1` (configuration not stated): the INHIBITION is given as 10.9%. Consider `N#Cc1ccc(C(=O)N2CC[C@H]3[C@H]2CCN3CC2CCOCC2)cc1`, for which the INHIBITION is recorded as -13.4%. Consider `CCN(CC)CCn1c(NC(=O)c2scnc2C)nc2ccccc21`, for which the INHIBITION is 59%. With `Cc1ccc(NC(=O)NCC2(N3CCOCC3)CCSC2)c(C)c1` (configuration not stated) the figure was 74.2%; with `O=C(CCCNC(=O)NCC1CCCO1)Nc1ccc(Cl)cc1` (configuration not stated), 25.8%; with `Cn1cccc1C(=O)NC[C@H]1C[C@@H]2CN(C(=O)c3ccno3)C[C@H]2O1`, 42.3%. For the molecule `COc1ccc(C(=O)NC2CC2)c(OC)c1`, the INHIBITION worked out at 23.6%.

As to `CCN1CC2(CC1=O)CN(C(=O)NC(C)C)CCN(C(=O)C(C)C)C2` (configuration not stated), the INHIBITION was 30.5%. With `Cn1ccnc1CC1CCCN(C(=O)Cc2ccccc2)C1` (configuration not stated) the figure was 21.9%; with `CN1N=C(C(=O)NCCc2csc(-c3ccccc3)n2)CCC1=O`, 4.95%.

Turning to `CCc1nc(CCNC(=O)Nc2cc(C(N)=O)ccc2OC)cs1`, the INHIBITION is given as -10.8%. With `Cc1ccc(C(=O)N(C)Cc2cc(Br)cs2)c(=O)[nH]1` the figure was 15%; with `O=C(Nc1cnccn1)[C@@H]1C[C@H]2OCC[C@H]2N(c2ncc(F)cn2)C1`, 0.923%; with `Fc1ccc(OC2CCN(CCn3cncn3)CC2)cc1`, -5.69%. As for `CCNc1cc2c(nn1)CCN(C(=O)c1cccc3c1OCO3)C2`, the INHIBITION is reported as -4.16%. In the case of `CC(C)(C)n1cc(C2=CCN(CCc3ccccn3)CC2)cn1` it was 18.7%. Take `Cc1ccc(C)c(C(C(=O)O)N2CCCN(Cc3ccccn3)CC2)c1` (configuration not stated): the INHIBITION is listed as 0.139%. On to `Cc1cc(C)n(CC2CCCCN2CC(=O)Nc2nnc(C)s2)n1` (configuration not stated), for which the INHIBITION is listed as -16.5%.

With `O=C(C1CCOC1)N1CCC2(CC1)COCCN(Cc1ccncc1)C2` (configuration not stated), the INHIBITION turned out to be 1.94%. In the case of `O=C(O)c1ccn(-c2ccc(NC(=O)c3ccccc3Cl)cc2)n1` it was 46.1%; in that of `COc1ccccc1CN(C)C(=O)NCc1c(C)cc(C)[nH]c1=O`, -13.3%; in that of `Cc1cc(C)nc(N2CC[C@H](Oc3ccccc3F)[C@@H](O)CC2)n1`, 42.6%. Consider `NC1CC(C(F)(F)F)=NC=C1c1ccc(Cl)cc1` (configuration not stated), for which the INHIBITION amounted to 59%. In the case of `CN1CCNC(Cc2ccc(-c3cccs3)cc2)C1=O` (configuration not stated) it was -52.6%; in that of `Cc1nnc([C@@]23CCO[C@@H]2CCN(S(=O)(=O)c2cccnc2)C3)o1`, -1.36%; in that of `CS(=O)(=O)NCc1nnc2n1CCN(Cc1ccncc1)C2`, 64.9%.

As to `O=C(O)c1ccn(-c2cccc(NC(=O)c3ccccc3Cl)c2)n1`, the INHIBITION came out at 52.6%. With `COCCOc1cccc(C(=O)N2CCCC(n3ccnc3C)C2)c1` (configuration not stated) the figure was 44.3%. In the case of `Cc1ccc(C(=O)N2CCC3(CC(N(C)c4ccncn4)C3)C2)cn1` (configuration not stated) it was 41.2%; in that of `Cc1cc(NC(=O)CN2CCCC(Cn3nc(C)nc3C)C2)n(C)n1` (configuration not stated), -22.15%. In the case of `CCCn1c(SCC(N)=O)nnc1-c1csc2c1CCCC2` it was 19.8%; in that of `CC(C)=CCN1C[C@@H]2CC[C@H]1CN(C(=O)c1ccc(S(N)(=O)=O)cc1)C2`, 39.4%. Take `COc1cc(NCc2ccccc2-n2cncn2)nc(N)n1`: the INHIBITION stood at -2.43%. In the case of `Cc1cc(CN2CC[C@H]3[C@H]2CCN3CC(=O)N(C)C)oc1C` it was 38.3%; in that of `CCN1CC(COC(=O)c2cccc(Br)c2)CC1=O` (configuration not stated), 16.8%; in that of `COc1cccc(CC2CN(C3CCCCC3)CCO2)c1` (configuration not stated), 36.2%. With `Cc1cc(N2CCC(n3cc(CN4CCC[C@@H]4CO)nn3)CC2)ccn1` the figure was 68.9%; with `O=C(Cn1cccn1)Nc1ccc(N2CCOCC2)cc1`, 68.9%; with `CCn1cc(-c2cncn2CCc2ccc3c(c2)OCCO3)cn1`, 16.5%. In the case of `CN1[C@@H]2CC[C@H]1CN(C(=O)CCc1csc(N)n1)CC2` it was 50.3%; in that of `CN1CCN(c2cccc(Cl)c2CNCCS(C)(=O)=O)CC1`, 19.9%. As to `c1ccc2c(Cc3nnc([C@H]4CCNC4)o3)c[nH]c2c1`, the INHIBITION worked out at 65.6%.

Take `COc1cccc([C@@H]2N[C@H](c3nccs3)Cc3ccsc32)c1OC`: the INHIBITION was 49.2%. `Cc1cccc(CN2CCO[C@@H]3CC(COc4ccccn4)C[C@H]32)n1` (some centres not stated): the INHIBITION is 35.5%. Regarding `Cc1cc(N2CCC(O)(C(=O)O)CC2)nc2ccccc12`, the INHIBITION is reported as 32.2%. In the case of `Cc1ccc(C(=O)N2CCN(Cc3ccsc3)CC2)n1C` it was 9.32%.

`Cc1c(CNCC(C)Oc2cccnc2)c2ccccc2n1CC(N)=O` (configuration not stated): the INHIBITION is -36.6%. With `CCCNC(=O)c1cc(-c2cnc(N3CCCC3)nc2)cn1C` the figure was 64.9%; with `CN1CC2(CCN(Cc3ccoc3)CC2)COc2ccccc2S1(=O)=O`, 13.7%.

Take `CC(C)N(C(=O)c1ccccc1-c1nc2c([nH]1)CCNC2)C(C)C`: the INHIBITION is on record as 54.5%.

On to `Cc1nc(C)n(CC2CN(CC(=O)Nc3nccs3)CCO2)n1` (configuration not stated), for which the INHIBITION was determined as 30.1%. As for `Cc1ncnc2c1CCN(Cc1ccc3c(c1)OCO3)CC2`, the INHIBITION was 41.8%. In the case of `CC(C)(CO)CCCNC(=O)NC1(C)Cc2ccccc2C1` it was 47.2%; in that of `Cc1cc2c(cc1NC(=O)NCC(C)C)OCO2`, 28.5%. In the case of `CCOc1nnc(CN(CC)CC(=O)NC(C)(C)C)s1`, the INHIBITION is recorded as 24.7%. In the case of `O=C(NC1CCN(C2CC2)C1)c1cn(-c2ccc(F)cc2)nn1` (configuration not stated) it was 14.3%. In the case of `COCc1cc(NCCc2ccc(OC)cc2)n2nccc2n1`, the INHIBITION turned out to be 32.2%. Turning to `Cc1cccc(Nc2cc(C3CCCN(CC(N)=O)C3)ccn2)n1` (configuration not stated), the INHIBITION is listed as 81.55%. With `CN(c1ccncn1)C1CC2(CCN(C(=O)CCc3cccs3)C2)C1` (configuration not stated) the figure was 37.5%; with `CC(CNC(=O)c1ccc(F)cc1Cl)N1CCCC1` (configuration not stated), 35.6%; with `CCOC(=O)N1CCN(c2nc(C)ncc2CC)CC1`, 47.1%. With `c1cc(CN2CCC3(CCOCC3COCC3CC3)CC2)co1` (configuration not stated) the figure was 38.3%; with `Cc1ccc2c(c1)C(N(C)C)CC21CCN(CCO)CC1` (configuration not stated), -57.1%. In the case of `COc1nn(C)c2c1CCCN(C(=O)COc1ccccc1)C2` it was -15.7%.

On to `O=C(CC1CC1)N1CCn2cc(Cn3cccn3)nc2C1`, for which the INHIBITION is given as 42.7%. Take `CCc1cc(=O)n(CC(=O)N2CCCCC2)c(-c2cccc(F)c2)n1`: the INHIBITION amounted to 44.1%.

Consider `Fc1cnc(N2CCCC3(CN(Cc4ccccc4)CCO3)C2)nc1` (configuration not stated), for which the INHIBITION is -15.3%. Turning to `CNc1cccc(C2CCCN(C(=O)c3cncs3)C2)n1` (configuration not stated), the INHIBITION is recorded as 5.56%. With `COc1cccc(C(=O)N2CCOC3(CCCN(C(C)=O)C3)C2)c1` (configuration not stated) the figure was 33.4%; with `CCCc1nc(CN2CCOC(Cn3cncn3)C2)cs1` (configuration not stated), 5.9%; with `N#Cc1c(N)nc2c(c1C1CCOC1)CCc1cc(O)ccc1-2` (configuration not stated), -3.12%. With `CCc1nc(CCNS(=O)(=O)c2cccc(C(=O)N(C)CC)c2)cs1`, the INHIBITION was found to be 55.4%. With `c1ccc(O[C@@H]2CC[C@H]3[C@H]2OCCN3Cc2ccsc2)nc1` the figure was 20.9%. Regarding `CCOC(=O)C1(Cc2cccc(OC)c2)CCN(Cc2ccon2)CC1`, the INHIBITION is recorded as 55.7%. In the case of `Cn1cccc1C(=O)N1CCC2(CCCN2c2ncccn2)CC1` it was -2.41%; in that of `COc1cccc(CC(C)NC(=O)NC(C)C)c1` (configuration not stated), 30.3%; in that of `Cn1c(=O)oc2cc(Nc3ncc(C#N)cc3Cl)ccc21`, 58.9%. With `O=C1NCCCCC1Sc1ccccc1F` (configuration not stated) the figure was 13.6%; with `CCc1nc(CCNc2ccc(S(N)(=O)=O)cc2C#N)cs1`, 42.4%. In the case of `O=C(c1sccc1Br)N(Cc1cccnc1)C1CC1` it was 25.2%; in that of `O=C(CCN1CCCC1c1cccc(F)c1)N1CCc2sccc2C1` (configuration not stated), 9.54%; in that of `COCCCNC(=O)CN(C)C1CCCN(c2cccnn2)C1` (configuration not stated), -14.7%.
